Several values for one entry are separate records, joined by “and”; a condition that tells them apart may be missing. Equal values may be shown once. Results filed as inconclusive are left out. Activity calls are given as the source filed them. Unless noted, calls follow the shape of the dose curve; as a rule, active = well fitted curve in the direction sought with a large enough effect; inconclusive = small, poorly fitted or top-dose-only effect, or another doubt; inactive = no such curve, though single readings can be large; an effect the other way counts as inactive or inconclusive.
Experiments:
[1] = Cell Viability - HepG2 (AID 433; calls by dose curve;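 also: potency is read from the fitted curve at half-maximal effect; cells exposed to compound for 40 hours; potency for ATP loss meaning cytotoxicity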); conditions: qHTS
In short: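 HepG2 hepatocellular carcinoma cells (1500/well) were treated with compounds for 40 h at 37 °C in complete medium; intracellular ATP was read by CellTiter-Glo luminescence. Data were normalized to DMSO and 100 uM tamoxifen, and AC50 came from Hill fits.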

[2] = Cell Viability - NIH 3T3 (AID 541); conditions: NIH 3T3 cell viability, qHTS; activity change, negative = cytotoxicity: at 92.2 µM (top of the series);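 also: cells exposed to compound for 40 hours; plate controls were DMSO alone for no effect and tamoxifen positive control for full effect; nearly all actives have a fitted effect of over 25% in size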
In short: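 Cells seeded at 1000/well, rested 5 hr at 37 °C, then dosed and incubated 40 hr at 37 °C. CellTiter-Glo added, 20 min room temperature, luminescence read. AC50 by Hill fit.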

[3] = Cell Viability - H-4-II-E (AID 543); conditions: H-4-II-E rat hepatoma viability; series mostly up to 92.2 µM;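 also: cells exposed to compound for 40 hours; % is scaled to controls: 0 for no effect and ±100 for the full control effect; nearly all actives have a fitted effect of over 35% in size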
In short: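 Cells seeded at 1500 per well and rested 5 hr; compounds added; 40 hr incubation at 37 °C; CellTiter-Glo added, 20 min at room temperature; luminescence read. Hill-equation fits gave AC50.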

[4] = Cell Viability - SH-SY5Y (AID 544); conditions: SH-SY5Y neuroblastoma cell viability; viability change, negative = cytotoxic: at 92.2 µM (top of the series);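 also: cells exposed to compound for 40 hours; 0% = DMSO alone and -100% = 100 µM tamoxifen; nearly all actives have a fitted effect of over 55% in size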
In short: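 Cells were plated at 1500 per well and allowed 5 hr at 37 °C. Compounds were added across a concentration range and incubated 40 hr at 37 °C. CellTiter-Glo was added for 20 min at room temperature before luminescence reading.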

[5] = Cell Viability - LYMP2-001 (AID 921); conditions: LYMP2-001 lymphoblastoid cell viability; series mostly up to 92.2 µM;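 also: 0% = DMSO only and full inhibition = tetraoctylammonium bromide control wells; nearly all actives have a fitted effect of over 70% in size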
In short: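 Human lymphoblastoid cells (Coriell), 2500 per well, were preincubated 5 hr at 37 C, then exposed to compounds in complete medium for 24 hr at 37 C. Cellular ATP was read by CellTiter-Glo luminescence; AC50 from Hill fits of concentration-response data.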

[6] = Cell Viability - LYMP1-003 - Assay at 40 hr (AID 964); conditions: LYMP1-003 lymphoblastoid viability; series mostly up to 92.2 µM; also: % is scaled to controls: 0 for no effect and ±100 for the full control effect; nearly all actives have a fitted effect of over 60% in size
In short: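 Luminescent ATP signal (CellTiter-Glo) served as the viability read-out after 40 hr compound treatment of human lymphoblastoid LYMP1-003 cells at 37 C. Decreases in ATP were fitted with the Hill equation to give AC50.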

[7] = Cell Viability - LYMP2-003 (AID 965); conditions: LYMP2-003 lymphoblastoid cell viability; series mostly up to 92.2 µM;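 also: cells exposed to compounds for 24 h before reading; 0% = DMSO only and full effect = 92 µM tetraoctylammonium bromide; nearly all actives have a fitted effect of over 50% in size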
In short: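 Human lymphoblastoid cells (2500/well) were pre-incubated 5 hr at 37 C, then exposed to compounds over a concentration range for 24 hr at 37 C. Intracellular ATP was read by CellTiter-Glo luminescence; AC50 came from Hill-equation fits.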

[8] = Cell Viability - LYMP2-015 (AID 971); conditions: LYMP2-015 lymphoblastoid cell viability; series mostly up to 92.2 µM;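 also: 0% = DMSO only and full effect = 92 µM tetraoctylammonium bromide; nearly all actives have a fitted effect of over 55% in size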
In short: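 Cells are seeded at 2500 per well and incubated 5 hr at 37 C. Compounds are added across a concentration series for 24 hr at 37 C. CellTiter-Glo is added, and luminescence is read after 30 min at room temperature.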

[9] = Cell Viability - LYMP2-017 (AID 972); conditions: LYMP2-017 lymphoblastoid cell viability; series mostly up to 92.2 µM; also: % is scaled to controls: 0 for no effect and ±100 for the full control effect; nearly all actives have a fitted effect of over 55% in size
In short: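 Cytotoxicity is scored as a concentration-dependent drop in cellular ATP in a human lymphoblastoid line after 24 hr treatment at 37 C. Values are AC50s from Hill-equation modelling.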

[10] = Cell Viability - LYMP2-021 (AID 974); conditions: LYMP2-021 lymphoblastoid cells viability; series mostly up to 92.2 µM;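 also: compound exposure lasts 24 hours at 37 °C; % is scaled to controls: 0 for no effect and ±100 for the full control effect; nearly all actives have a fitted effect of over 55% in size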
In short: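 Loss of cellular ATP, measured with a luciferase-based CellTiter-Glo readout, serves as the toxicity signal in human lymphoblastoid cells treated for 24 hours at 37 C. Potency is reported as AC50 from a standard Hill model.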

[11] = Cell Viability - LYMP2-006 (AID 978); conditions: LYMP2-006 lymphoblastoid cell viability, qHTS; series mostly up to 92.2 µM; also: % is scaled to controls: 0 for no effect and ±100 for the full control effect; nearly all actives have a fitted effect of over 60% in size
In short: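 Human lymphoblastoid cells, 2500 per well, were preincubated 5 hr at 37 C, then exposed to compounds for 24 hr at 37 C in complete medium. Viability was read as intracellular ATP by CellTiter-Glo luminescence; AC50 from Hill-equation fits of qHTS concentration-response data.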

[12] = Cell Viability - LYMP2-010 (AID 981); conditions: LYMP2-010 lymphoblastoid cell viability, qHTS; series mostly up to 92.2 µM
In short: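 Steps: seed 2500 LYMP2-010 cells per well; incubate 5 hr at 37 C; add compound; incubate 24 hr at 37 C; add CellTiter-Glo, wait 30 min at room temperature; read luminescence. Concentration-response fitted to Hill equation for AC50.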

[13] = Cell Viability - LYMP2-020 (AID 986); conditions: series mostly up to 92.2 µM
In short: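 Seed 2500 cells per well and incubate 5 hr at 37 C. Add compounds at a concentration series and incubate 24 hr at 37 C. Add CellTiter-Glo, wait 30 min at RT, read luminescence, and fit a Hill curve for AC50.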

[14] = target: Retinoic acid receptor RXR-alpha (Homo sapiens) (UniProt P19793); experiment: qHTS assay for small molecule agonists of retinoid X receptor alpha signaling (AID 588544; calls by dose curve;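 also: 0% = DMSO basal wells and 100% = reference agonist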); conditions: HEK293T RXRa-UAS-bla, beta-lactamase reporter, 18 h; series mostly up to 76.7 µM
Chain of Retinoic acid receptor RXR-alpha (Homo sapiens) (P19793 whole entry, looked up): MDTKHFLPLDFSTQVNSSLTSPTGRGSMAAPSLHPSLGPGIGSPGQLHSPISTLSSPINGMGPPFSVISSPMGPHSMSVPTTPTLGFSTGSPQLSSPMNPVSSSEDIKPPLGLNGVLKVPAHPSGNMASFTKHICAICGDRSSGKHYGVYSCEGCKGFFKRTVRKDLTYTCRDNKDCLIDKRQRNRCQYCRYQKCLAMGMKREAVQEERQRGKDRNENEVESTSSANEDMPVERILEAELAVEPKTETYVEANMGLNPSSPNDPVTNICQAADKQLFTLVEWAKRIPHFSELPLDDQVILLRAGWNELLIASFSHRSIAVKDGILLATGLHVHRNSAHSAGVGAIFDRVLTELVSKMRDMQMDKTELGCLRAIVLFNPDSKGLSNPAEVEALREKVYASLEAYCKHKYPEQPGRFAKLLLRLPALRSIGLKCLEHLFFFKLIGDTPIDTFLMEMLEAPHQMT

[15] = qHTS assay for small molecule agonists of the antioxidant response element (ARE) signaling pathway measured by Nrf2-dependant transcriptional activity (AID 720636; active = well fitted curve in the direction sought with a large enough effect in the repeat runs; an effect the other way counts as inactive or inconclusive;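 also: HepG2 cells with an ARE-driven luciferase reporter; % of control where 0% means no effect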); conditions: ARE-luc HepG2, Nrf2 luciferase reporter, 16 h; series mostly up to 92.4 µM
In short: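 Reporter gene assay, HepG2 ARE-luc: 16 hr compound, 37 C, 5% CO2; read-out luciferase luminescence.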

[16] = qHTS assay for small molecule activators of the human pregnane X receptor (PXR) signaling pathway (AID 720659; call rule not given here; also: 0% is about no effect); conditions: DPX-2 HepG2 CYP3A4-luciferase, 24 h; series mostly up to 92.3 µM
[17] = Cell Viability - LYMP2-012 (AID 982); conditions: LYMP2-012 lymphoblastoid cell viability qHTS; series mostly up to 92.2 µM
[18] = Cell Viability - LYMP1-002 - Assay at 40 hr (AID 994); conditions: LYMP1-002 lymphoblastoid cell viability; series mostly up to 92.2 µM;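 also: 0% = DMSO only and full inhibition = 92 µM tetraoctylammonium bromide; nearly all actives have a fitted effect of over 60% in size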
In short: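 Cells are plated at 2500 per well and rested 5 hr at 37 C. Compounds are added and incubated 40 hr at 37 C. CellTiter-Glo reagent is added for 30 min at room temperature before luminescence is read.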

[19] = target: Retinoic acid receptor RXR-alpha (Homo sapiens) (UniProt P19793); experiment: qHTS assay for small molecule antagonists of retinoid X receptor alpha signaling (AID 588546; active = well fitted inhibition curve with a large enough effect in the signal ratio, with a control signal flat, not every such curve was filed as active; the % refers to the signal ratio;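 also: cells stimulated with 9-cis-retinoic acid as agonist; % is scaled to controls: 0 for no effect and ±100 for the full control effect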); conditions: HEK293T RXRa-UAS-bla, beta-lactamase ratio, antagonist mode
In short: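 Beta-lactamase reporter inhibition, read as CCF4 fluorescence ratio (ex 405, em 460/530 nm) after 2 h at RT. HEK293T UAS-bla cells, 2500/well, were stimulated with 9-cis-RA at 500 or 100 nM final alongside test compound for 18 h at 37 C.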

[20] = Cell Viability - LYMP2-016 (AID 984); conditions: LYMP2-016 lymphoblastoid cell viability, qHTS; series mostly up to 92.2 µM
In short: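 Human lymphoblastoid cells (LYMP2-016), 2500/well in complete medium, preincubated 5 hr at 37 C, then compound-treated 24 hr at 37 C. Intracellular ATP read by CellTiter-Glo luminescence after 30 min at room temperature; AC50 from Hill-equation concentration-response fits.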

ClCC(Cl)Cl
inactive: Potency [1] > 92 µM | Potency [2] | Potency [3] | Potency [4] | Potency [5] | Potency [6] | Potency [7] | Potency [8] | Potency [9] | Potency [10] | Potency [11] | Potency [12] | Potency [13] | outcome [14] | Potency [15] | outcome [16]

C=CCCC#N
inactive: Potency [1] > 92 µM | Potency [3] | Potency [4] | Potency [5] | Potency [6] | Potency [8] | Potency [9] | Potency [10] | Potency [11] | Potency [12] | Potency [17] | Potency [13] | Potency [18] | outcome [14] | max response [19] 17.4% | Potency [15] | outcome [16]

CC[N+](=O)[O-]
inactive: Potency [1] > 92 µM | Potency [2] | Potency [3] | Potency [4] | Potency [5] | Potency [7] | Potency [8] | Potency [9] | Potency [10] | Potency [11] | Potency [12] | Potency [17] | Potency [20] | Potency [13] | Potency [18] | outcome [14] | max response [19] 5.74% | Potency [15] | outcome [16]

CCSC(=O)N1CCCCCC1
inactive: Potency [1] > 92 µM | Potency [2] | Potency [3] | Potency [4] | Potency [5] | Potency [6] | Potency [7] | Potency [8] | Potency [9] | Potency [11] | Potency [12] | Potency [17] | Potency [20] | Potency [13] | max response [19] -8.27% and -1.48% | outcome [16]

Cc1cc(-c2ccc(N)c(C)c2)ccc1N
inactive: Potency [1] > 92 µM | Potency [2] | Potency [4] | Potency [5] | Potency [7] | Potency [8] | Potency [9] | Potency [10] | Potency [12] | Potency [17] | Potency [20] | Potency [13] | outcome [14] | max response [19] -5.08% and -3.85% and -31.9% | Potency [15]

Nc1ccccc1-c1ccccc1
inactive: Potency [1] > 92 µM | Potency [3] | Potency [4] | Potency [5] | Potency [6] | Potency [7] | Potency [8] | Potency [9] | Potency [11] | Potency [12] | Potency [20] | outcome [14] | max response [19] -19.9% | Potency [15] | outcome [16]

CC(C)(C)C(O)(CCc1ccc(Cl)cc1)Cn1cncn1 (configuration not stated)
inactive: Potency [1] > 92 µM | Potency [3] | Potency [5] | Potency [6] | Potency [7] | Potency [8] | Potency [9] | Potency [10] | Potency [11] | Potency [12] | Potency [17] | Potency [20] | Potency [13] | Potency [18] | outcome [14] | Potency [15]

C=CC=O
inactive: Potency [1] > 92 µM | Potency [5] | Potency [6] | Potency [7] | Potency [8] | Potency [9] | Potency [10] | Potency [11] | Potency [12] | Potency [20] | outcome [14] | Potency [15] | outcome [16]
active: viability change, negative = cytotoxic [4] -91.6%

CN(C)N=O
inactive: Potency [1] > 92 µM | Potency [4] | Potency [5] | Potency [6] | Potency [9] | Potency [10] | Potency [11] | Potency [12] | Potency [17] | Potency [20] | Potency [13] | Potency [18] | outcome [14] | max response [19] -0.776% | outcome [16]

C=CCO
inactive: Potency [1] > 92 µM | Potency [3] | Potency [4] | Potency [5] | Potency [6] | Potency [7] | Potency [9] | Potency [10] | Potency [11] | Potency [12] | Potency [17] | Potency [20] | Potency [13] | Potency [18] | outcome [14] | max response [19] 7.67% | Potency [15] | outcome [16]

Clc1ccc(Cl)c(Cl)c1
inactive: Potency [1] > 92 µM | Potency [2] | Potency [3] | Potency [5] | Potency [7] | Potency [8] | Potency [10] | Potency [11] | Potency [12] | Potency [17] | outcome [14] | max response [19] 7.63% and -21.3% | Potency [15]

ClC(Cl)Br
inactive: Potency [1] > 92 µM | Potency [2] | Potency [3] | Potency [4] | Potency [6] | Potency [7] | Potency [8] | Potency [9] | Potency [10] | Potency [11] | Potency [12] | Potency [17] | Potency [13] | outcome [14] | max response [19] 5.56% | Potency [15] | outcome [16]

ClCCBr
inactive: Potency [1] > 92 µM | Potency [2] | Potency [3] | Potency [4] | Potency [5] | Potency [7] | Potency [8] | Potency [9] | Potency [10] | Potency [11] | Potency [12] | Potency [17] | Potency [18] | outcome [14] | max response [19] -1.05% | Potency [15] | outcome [16]

COc1cc(-c2ccc(N)c(OC)c2)ccc1N
inactive: Potency [1] > 92 µM | Potency [3] | Potency [4] | Potency [6] | Potency [7] | Potency [9] | Potency [10] | Potency [11] | Potency [12] | Potency [17] | Potency [20] | Potency [13] | Potency [18] | max response [19] -9.81% and -21.9% | Potency [15]

O=[N+]([O-])c1cc(Cl)c(Cl)cc1Cl
inactive: Potency [1] > 92 µM | Potency [3] | Potency [4] | Potency [6] | Potency [7] | Potency [8] | Potency [9] | Potency [10] | Potency [20] | Potency [13] | Potency [18] | outcome [14] | max response [19] 7.08% | Potency [15] | outcome [16]

[N-]=[N+]=[N-]
inactive: Potency [1] > 92 µM | Potency [2] | Potency [3] | Potency [4] | Potency [5] | Potency [6] | Potency [7] | Potency [8] | Potency [9] | Potency [10] | Potency [11] | Potency [12] | Potency [17] | Potency [20] | Potency [18] | outcome [14] | max response [19] 13.8% | Potency [15] | outcome [16]

Source: PubChem BioAssay (NCATS)
